Rows were chosen to be rich in hits. Some 18% of all compounds tested hit in one or more screens of this group.
IL-1B inflam inh: qHTS for Inhibitors of Inflammasome Signaling: IL-1-beta AlphaLISA Primary Screen | AID 743279, 2014 | 4.7% of 360,000 active | activity change, % at 57.5 µM | THP-1 LPS/ATP IL-1B secretion, AlphaLISA, 16 h; active compounds read low; in the data active means activity change below about -50%; inconclusive means mostly about -30% to -49%
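THP-1 cells pretreated 1 hr with compounds (up to 57.5 uM final), then stimulated with LPS (250 ng/mL final) plus ATP (1.25 mM final); secreted IL-1B measured by AlphaLISA after 16 hr, decreased signal indicating inhibition.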
Gal4-VP16 FLuc: VP16 counterscreen qHTS for inhibitors of ROR gamma transcriptional activity | Drosophila S2 Gal4-VP16 UAS-luciferase, luminescence, 20 h | Potency, µM (highest dose often 53.6 µM), inactives show at the highest dose activity, negative = inhibition, actives largely listed as inhibitors | 3.5% of 310,000 active;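 further: Gal4-VP16 expression switched on by copper sulfate through the metallothionein promoter; potency means the concentration at half of the fitted maximal effect; nearly all actives have a fitted effect of over 50% in size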
DT40 TDP1 no CPT: qHTS for Inhibitors of human tyrosyl-DNA phosphodiesterase 1 (TDP1): qHTS in cells in absence of CPT; DT40 Tdp1-/- hTDP1 cells, no CPT, ATP luminescence, 48 h; Potency, µM (doses to about 46.2 µM), inactives show at the highest dose activity change, negative = growth inhibition, most hits filed as inhibitors; 15% of 420,000 active; further: potency means the concentration at half of the fitted maximal effect; nearly all actives have a fitted effect of over 55% in size
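Growth of hTDP1-complemented DT40 Tdp1-knockout cells is measured by ATP luminescence after at least 48 hr compound exposure at 37 °C, with DMSO substituting for the 20 nM CPT used in the parallel screen.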
LDHA inh: qHTS assay for inhibitors of human lactate dehydrogenase; L-lactate dehydrogenase A chain (Homo sapiens), P00338; purified LDHA, NADH/diaphorase-resazurin fluorescence; active compounds read low; activity change, % (values are at about 110 or 230 µM); 0.15% of 480,000 active; AID 1347041, 2019; in the data active means activity change below about -30%; inconclusive means mostly about -25% to -30%;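 further: plate controls were DMSO wells for no effect and wells without enzyme for full effect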
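Enzyme activity of human lactate dehydrogenase 5 (2 nM; 0.06 mM NADH, 0.2 mM pyruvate, 5 min, RT) is measured via a resazurin/diaphorase fluorescence readout of residual NADH.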
RORg inh: qHTS for inhibitors of ROR gamma transcriptional activity; Nuclear receptor ROR-gamma (Mus musculus), P51450; 5.4% of 310,000 active; Drosophila S2 Gal4-RORgamma UAS-luciferase reporter, 20 h; Potency, µM (highest dose often 53.6 µM), for the others: at the highest dose activity change, negative = inhibition, actives largely listed as inhibitors; further: potency means the concentration at half of the fitted maximal effect; nearly all actives have a fitted effect of over 60% in size
Target sequence (P51450 whole entry, looked up, the tested form may be a part): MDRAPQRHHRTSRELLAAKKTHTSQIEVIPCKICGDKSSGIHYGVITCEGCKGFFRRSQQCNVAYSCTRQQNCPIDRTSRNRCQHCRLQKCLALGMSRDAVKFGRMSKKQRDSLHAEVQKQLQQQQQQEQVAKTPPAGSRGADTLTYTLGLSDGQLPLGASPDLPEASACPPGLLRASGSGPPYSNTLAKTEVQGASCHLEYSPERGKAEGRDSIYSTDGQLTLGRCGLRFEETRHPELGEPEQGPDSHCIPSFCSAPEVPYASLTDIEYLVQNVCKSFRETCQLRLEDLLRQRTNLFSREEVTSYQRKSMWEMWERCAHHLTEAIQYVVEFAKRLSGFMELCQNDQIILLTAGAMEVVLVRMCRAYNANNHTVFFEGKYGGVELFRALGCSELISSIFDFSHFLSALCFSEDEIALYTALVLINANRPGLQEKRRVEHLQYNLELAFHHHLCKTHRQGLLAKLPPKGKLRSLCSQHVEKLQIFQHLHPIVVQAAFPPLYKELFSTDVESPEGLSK
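A Gal4/UAS one-hybrid system in insect cells: metallothionein-promoter Gal4–ROR gamma fusion plus Photinus luciferase reporter. Copper sulfate 700 uM final, 20 hr ambient incubation, luminescent detection after 10 min with reagent.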
TDP1 cell CPT: qHTS for Inhibitors of human tyrosyl-DNA phosphodiesterase 1 (TDP1): qHTS in cells in presence of CPT. chicken DT40 Tdp1-/-;hTDP1 cells + 20 nM CPT, ATP luminescence, 48 h. Potency, µM (titrated, usually from 46.2 µM), inactives show at the top dose activity change, negative = growth inhibition, usual class: inhibitors. 12% of 420,000 active; further: potency means the concentration at half of the fitted maximal effect; nearly all actives have a fitted effect of over 55% in size
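Chicken DT40 Tdp1-/- cells complemented with human TDP1, 400 cells/well, exposed to compounds plus 20 nM camptothecin for at least 48 h at 37 C; viability read as ATP content by CellTiter-Glo luminescence.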
* marks the source's active call; other numbers are inactive results; ? = inconclusive; nt = no result shown. Unless noted, the call rests on the fitted dose curve; in most records, active means well fitted curve in the direction sought with a large enough effect; inconclusive means small, poorly fitted or top-dose-only effect, or another doubt; inactive means no such curve, though single readings can be large; an effect the other way counts as inactive or inconclusive. Unless noted, on the % scale 0 is the no-effect control and ±100 the full control effect.

SMILES	IL-1B inflam inh	Gal4-VP16 FLuc	DT40 TDP1 no CPT	LDHA inh	RORg inh	TDP1 cell CPT
COc1ccc(OC)c(CCNC(=O)c2ccc3c(c2)N(Cc2ccccc2)CCS3)c1	2.1	?	16.4µM*	0.0	19.1%	23.1µM*
CCCOc1ccc(NC(=O)CC2C(=O)N(Cc3ccccc3)C(=S)N2Cc2cccs2)cc1 (stereo unspecified)	?	1.0%	20.6µM*	-2.0	?	9.2µM*
Cc1cccc(C)c1NCc1nnc(SCC(=O)Nc2nc(-c3ccccc3)cs2)n1-c1ccccc1	24.5	-10.2%	2.31µM*	-0.9	18.1%	2.06µM*
CCCN1C(C)C(C(=O)OCC)=CN(Cc2cccc(I)c2)S1(=O)=O (stereo unspecified)	5.3	nt	16.4µM*	1.9	nt	?
CCC(C)N1CCC2(CC1)N=c1c(c3c4c5c(C)c(O)c3c(O)c1=NC(=O)C(C)=CC=C[C@H](C)[C@H](O)[C@@H](C)[C@@H](O)[C@@H](C)[C@H](OC(C)=O)[C@H](C)[C@@H](OC)C=CO[C@@](C)(O5)C4=O)N2 (stereo partly specified)	?	nt	18.4µM*	4.5	nt	13µM*
N#C/C(=C/C1=C(N2CCOCC2)C(=C/c2ccc(Cl)cc2Cl)/CC1)C(=O)Nc1ccccc1F	1.6	nt	10.3µM*	-7.7	nt	?
Cn1c(=O)c2c(nc(N3CCCCCC3)n2CCCc2ccccc2)n(C)c1=O	nt	nt	nt	-8.5	nt	nt
COc1ccc(N2C(=O)CN(Cc3ccccc3OC)[C@H]3CS(=O)(=O)C[C@H]32)cc1	nt	nt	nt	-6.2	nt	nt
Cc1ccc(C(NC(=O)c2cc(=O)c3cc(C)ccc3o2)C2CC2)cc1 (stereo unspecified)	nt	nt	nt	1.3	nt	nt
Cc1ccc(C)c(S(=O)(=O)N2CCN(CC(=O)Nc3sccc3C#N)CC2)c1	-1.8	-3.7%	18.4µM*	1.0	2.5%	16.4µM*
COc1ccc2[nH]c3c(c2c1)CCN1C(=O)C(CC(=O)NCCc2ccccn2)C[C@H](C(=O)N(C(C)C)C(C)C)[C@@]31C (stereo partly specified)	-21.6	nt	?	2.1	nt	?
Cn1cc(-c2cnc3c(NC=O)cc(-c4cccc(C(F)(F)F)c4)cn23)cn1	0.0	nt	20.6µM*	6.5	nt	?
COC(=O)COc1ccc2c(C)c(CC(=O)OC)c(=O)oc2c1	nt	nt	nt	1.4	nt	nt
CCOc1ccc2c(=O)c(Oc3ccc(C(=O)OC)cc3)c(C)oc2c1	nt	nt	nt	-1.0	nt	nt
CCc1ccc(-c2csc(NC(=O)c3nn(C)c(=O)c4ccccc34)n2)cc1	nt	nt	nt	-3.0	nt	nt
COC(=O)[C@@]12CCCCN1[C@H](c1ccc(-c3ccc(F)cc3)cc1)[C@H]1C(=O)N(C)C(=O)[C@H]12	-13.8	nt	23.1µM*	-3.6	nt	?
Cc1cc2oc(=O)cc(CN3CCN(c4ccccc4F)CC3)c2cc1O	nt	nt	nt	-6.9	nt	nt
CSc1nnc(NC(=O)c2nc(S(=O)(=O)Cc3ccccc3)ncc2Cl)s1	-100.5*	?	16.4µM*	-0.8	12.6µM*	11.6µM*
Cc1c(C(=O)NC(=S)NCc2cccnc2)cccc1[N+](=O)[O-]	5.7	-5.0%	3.4%	-6.0	-0.6%	1.1%
CCOc1ccc(-c2c(C(=O)N/N=C/c3ccccc3)nnn2-c2nonc2N)cc1	4.7	-7.9%	-18.7%	-9.8	-17.3%	-8.9%
C=CCNc1nc(NCc2ccc(NC(C)=O)cc2)c2sc(-c3ccccc3)cc2n1	?	nt	9.2µM*	-7.7	nt	8.2µM*
CC1=NN(c2ccc(C(F)(F)F)cn2)C(=O)C1	-1.3	10.6%	?	-1.0	?	23.1µM*
Cc1ccccc1C(=O)N1CCC(N(Cc2csc(-c3cccs3)n2)S(C)(=O)=O)CC1	nt	nt	nt	0.8	nt	nt
COc1ccc(S(=O)(=O)N2CCN(c3ccccn3)CC2)c(OC)c1	21.3	-0.9%	?	-14.3	13.9%	-20.1%
COc1ccc(C(NC(=O)CN2C(=O)NC3(CCc4ccccc43)C2=O)c2ccc(OC)cc2)cc1 (stereo unspecified)	-63.9*	nt	?	-5.8	nt	?
